Assay outcomes as filed in PubChem BioAssay.
PINK1 expr mod – modulators of PINK1 expression | Potency, µM (top dose mostly 76.6 µM), for inactives: top-dose activation (PINK1 increase), actives largely listed as activators | hit rate 0.2% among 410,000 | PINK1 immunofluorescence, high-content cytometry, 24 h | AID 624263; active = well fitted activation curve with a large enough effect; inconclusive = small, poorly fitted or top-dose-only effect; cell line not stated here; also: potency is read from the fitted curve at half-maximal effect; % of control where 0% means no effect; nearly all actives have a fitted effect of over 65% in size
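Stable cell line, 250 cells/well, 12 h attachment; compounds pinned at 5 concentrations, 24 h; CCCP control. Fixed with nuclear dye, primary antibodies 12 h at 10 degrees C, secondary plus cell stain; laser-scanning cytometer read.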
TCR activator – activators of T cell receptors | Potency, µM (series often up to 9.22 µM), for the others: at the highest dose activation of IL-2 secretion, most hits filed as activators | 330,000 tested, under 10 active | primary human leukocytes, anti-CD3, IL-2 HTRF, 48 h; also: % of control where 0% means no effect
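48 hr co-incubation of compounds, a-CD3 beads and primary human leukocytes; IL-2 quantified homogeneously by HTRF with anti-IL-2 K and d2 conjugates.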
BRCA1 expr up – BRCA1 expression activation. Potency, µM (top dose mostly 46.1 µM), for inactives: at the top dose activation, usual class: activators. AID 624202. hit rate 1.1% among 380,000. MCF7-BRCA1-FFLuc reporter, luminescence, 48 h; response scale: scaled: vehicle 0%, 10 µM genistein 100%; also: potency is read from the fitted curve at half-maximal effect; nearly all actives have a fitted effect of over 80% in size
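Luminescence from a BRCA1-driven firefly luciferase in MCF7 cells was read after 48 h compound exposure at 37 C. Data normalized against DMSO and a 10microM genistein activation control, then curve-fitted across the titration.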
pAkt inh – inhibitors of Akt phosphorylation | Neuro2A IGF-stimulated pAkt S473 HTRF, 20 min; stronger effect = lower value | activity change, % for hits at 50 µM | hit rate 0.32% among 360,000; in the data active = activity change below about -80%; inconclusive = mostly about -51% to -80%; also: % is scaled to controls: 0 for no effect and ±100 for the full control effect
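Neuro2A cells in DMEM with 0.5% FBS, overnight at 37 deg C, given compound at single 50 µM final, then IGF (6 nM final) for 20 min at 37 deg C. Lysed; phospho-Akt Ser473 by HTRF after 24 h, 665/615 ratio.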
The depositor's hits bear a star; i = inactive; ? = inconclusive; / = no result shown; [ ] = another dose, or the depositor's remark. A selection: hits, their analogues and other compounds. The true share with any hit is near 1.5%. Unless noted, calls follow the shape of the dose curve; as a rule, active = well fitted curve in the direction sought with a large enough effect; inconclusive = small, poorly fitted or top-dose-only effect, or another doubt; inactive = no such curve, though single readings can be large; an effect the other way counts as inactive or inconclusive.

SMILES	PINK1 expr mod	TCR activator	BRCA1 expr up	pAkt inh
Cc1occc1C(=O)N/N=C/c1ccc2c(c1)OCO2	0.2%	3.3%	37.8%	i
CCOc1ccc(C(=O)/C=C/c2ccc(SC)cc2)cc1	2.3%[38.3 µM]	-1.7%	12.9%	i
CCOC(=O)c1sc2ncnc(NCc3ccco3)c2c1C	1.8%	-5.0%	-4.8%	-111.5%*
Cc1ccccc1Nc1sc(C(=O)c2ccccc2)c(N)c1C(=O)NCc1ccc(Cl)cc1	15.8µM*	/	/	/
COc1cc(CN2CCC3(CC2)CC3C(=O)Nc2ccc3sc(C)nc3c2)ccc1F (centres undefined)	0.0%	/	/	/
CC(=O)C12CCCCC1CC1[C@@H]3CC(C)C4=CC(=O)CC[C@]4(C)C3CC[C@@]12C (some centres undefined)	15.8µM*	4.3%	-37.5%	i
COc1ccccc1/C=C/C(=O)NCCC1=CCCCC1	-0.6%	4.0%	2.82µM*	i
Cc1ccc(-c2nc3ccc(C)cn3c2Cc2ccccc2C(F)(F)F)cc1	3.3%	/	?	i
N#C/C(=C\c1ccc(N2CCOCC2)o1)C(=O)NC1CCCCC1	8.1%	2.3%	?	i
O=[N+]([O-])c1cccc(-c2nc3ccc([N+](=O)[O-])cc3[nH]2)c1	3.3%	-0.9%	5.01µM*	i
Cc1ccc(-c2csc(NC(=O)COC(=O)c3cccc(S(=O)(=O)N4CCOCC4)c3)n2)cc1	0.4%	/	5.01µM*	i
CC(C)NC(=O)c1cc(-c2ccc(Br)cc2)on1	10µM*	/	?	i
COc1ccc(NC(=O)c2sc3nc(C(F)(F)F)cc(C)c3c2N)cc1OC	39.8µM*	/	/	/
Cc1ccc(CN2CCOc3ccc(CN4CCC(O)(c5cccnc5)CC4)cc3C2)cc1	0.5%	/	/	/
O=C(CCc1ccccc1)c1ccc2c(c1)OCCCO2	-0.3%	-4.0%	3.55µM*	i
COc1ccc(Cc2nc3ccc(C(=O)N4CCCC4)cc3o2)cc1	0.3%	-1.0%	6.31µM*	i
CN(C)CCN1C(=O)C(O)=C(C(=O)c2ccco2)C1c1ccccc1F (centres undefined)	-0.3%	-13.7%	0.1%	-121.4%*
CCOC(=O)C1=C(c2ccccc2)NC(=O)NC1c1cc(Br)c(O)c(OC)c1 (centres undefined)	-0.9%	-5.3%	-32.4%	i
CCOc1ccc(NC(=O)c2cc(SC)ccc2Cl)cc1	2.2%	-2.5%[46.1 µM]	-36.8%	i
CCC(Sc1nc2nccnc2c(=O)n1Cc1ccccc1Cl)C(=O)NC1CCCCC1 (centres undefined)	7.4%	/	/	/
O=C(Nc1cccc(C(=O)OCc2cc(=O)n3nc(C4CC4)sc3n2)c1)c1cccc(F)c1	-0.9%	/	/	/
CCOC(=O)/C(C#N)=C\c1ccc(OCC(=O)Nc2ccc(C)cc2C)c(OC)c1	3.1%	2.0%	-9.9%	?
COCCn1c(=O)c(CCc2ccccc2)nc2cnc(Nc3cccc(OC)c3)nc21	26.8%	/	/	/
CC1(C(=O)OCC(=O)c2c[nH]c3ccccc23)CC1(Cl)Cl (centres undefined)	5.1%	7.5%	8.91µM*	i
COc1ccc(C)cc1NC(=O)c1ccc2c(=O)n3c(nc2c1)CCCCC3	-0.1%	4.1%	8.8%	i
SMILES	PINK1 expr mod	TCR activator	BRCA1 expr up	pAkt inh
COC(=O)N/N=C\C=C\c1ccc2c(c1)OCO2	-0.6%	4.2%	4.47µM*	i
O=C(COc1ccc(C(=S)N2CCOCC2)cc1)N1CCCC1	0.7%	-2.0%	-1.0%	-124.4%*
COc1cc(C)ccc1OCCOc1ccccc1Cl	15.5%	-2.4%	?	i
N#C/C(=N\Nc1ccc(Cl)cc1)C(=N)N1CCCCCC1	-1.6%	-5.4%	?	i
COc1ccccc1-n1cnnc1SCC(=O)NCc1cccs1	0.1%	-2.1%	13.9%	-110.9%*
CC1=C2C(CCS2(=O)=O)CC2(C1)C(=O)OC(C)(C)OC2=O (centres undefined)	-0.3%	4.3%	2.8%	-82.5%*
O=c1oc2cc(Cl)ccc2n1CSc1nc2ccccc2s1	6.1%	0.7%	7.94µM*	i
C=C(C)CNC(=O)c1ccc2nc(Cc3ccc(OC)cc3)oc2c1	1.6%	/	10µM*	i
CCc1ccc(NC(=O)c2cnccn2)cc1	-0.7%	-5.9%	10.5%	i
Cc1ccc(NC(=O)NC2CCCCCCC2)cc1	3.3%	6.5%	?	i
Cc1cc(-c2ccnc(-n3ncc(C(=O)NCC4COCCO4)c3C)n2)c(C)s1 (centres undefined)	7.4%	/	/	/
CC(C)COc1ccc(C(=O)NCC2OCCc3ccccc32)cc1 (centres undefined)	6.1%	/	/	/
CCn1cc([N+](=O)[O-])c(C(=O)Nc2cc(C)on2)n1	2.9%	-6.0%	14.0%	-112.8%*
Cc1c(C(=O)N(C)CC2CCCN(C)C2)cnn1-c1nccc(-c2ccco2)n1 (centres undefined)	-0.1%	/	/	/
Cc1c(C(=O)N2CCc3ccccc3C2)oc2ccc(Br)cc12	24.2%	1.4%	79.6%	i
COC(=O)c1cc2n(n1)CCN(Cc1ccccc1Cl)C2=O	1.9%	2.5%	-34.2%	i
Cc1ccc(C(=O)Nc2nccs2)s1	1.2%	-3.4%	11.2µM*	i
C=CCc1cccc(C=Nc2c[nH]c(=O)[nH]c2=O)c1O	1.4%	9.5%	-17.6%	i
CCOc1ccc(Nc2oc(-c3ccc(Cl)cc3)nc2C#N)cc1	3.9%	0.4%	9.7%	i
Cc1cc(/C=N/NC(=O)c2ccoc2C)cc(C)c1O	-0.2%	/	7.94µM*	i
CC1(C)CC(=O)c2sc(NC(=O)C(C)(C)C)nc2C1	-0.7%	-0.1%	7.94µM*	i
COc1ccccc1C(=O)Nc1nc(-c2ccc(Br)cc2)ns1	1.0%	/	/	/
Cc1sc2ccccc2[n+]1CCCCBr	-0.5%	/	-23.1%	/
CCc1noc(C)c1C(=O)N1CCOc2ccc(CN3CCN(c4ccccn4)CC3)cc2C1	-0.4%	/	/	/
O=C(NC[C@@H]1CCCN2CCCC[C@H]12)c1cnn(-c2nccc(-c3cc4ccccc4o3)n2)c1C1CC1	0.9%	/	/	/
SMILES	PINK1 expr mod	TCR activator	BRCA1 expr up	pAkt inh
Clc1ccc(-c2csc(N3CCCCCC3)n2)cc1	15.9%	13.9%	0.5%	i
N=C1S/C(=C\c2cn[nH]c2-c2ccc(F)cc2)C(=O)N1c1ccccc1F	0.9%	-5.7%[46.1 µM]	7.08µM*	i
O=C(NC(=S)NC1CCCCC1)c1ccc(F)cc1	9.7%	10.3%	11.2µM*	i
COc1cccc2cc(CC(=O)c3ccc(C)cc3C)c(=O)oc12	1.8%	-0.8%	11.2µM*	i
CCn1c(N)c(C(=O)N2CCOCC2)sc1=S	-2.2%	1.4%	6.0%	-113.9%*
O=C(c1ccccc1)c1ccc2c(c1)OCCCO2	1.9%	-1.7%	1.41µM*	i
CN(C(=O)c1ccc2c(c1)CCN2S(C)(=O)=O)c1ccccc1	2.7%	0.5%	-11.9%	i
CC1CN(CCC(=O)NCc2ccc3ncccc3c2)Cc2cc(Cl)ccc2O1 (centres undefined)	0.1%	/	/	/
Cc1ccc(C2=CC(c3ccc(Cl)cc3)n3nc(-c4ccc(C)cc4)nc3N2)cc1 (centres undefined)	-0.4%	/	/	/
